The results in this text go back to PubChem BioAssay (Tox21).

Values joined by “and” are separate entries in the source; they are usually repeats but may differ in a detail not shown here. Equal entries are not always repeated. Records with an inconclusive call do not appear. Active and inactive are the calls of the source. Unless noted, calls follow the shape of the dose curve; as a rule, active = well fitted curve in the direction sought with a large enough effect in the repeat runs; inconclusive = weak or mixed curves; inactive = no such curve, though single readings can be large; an effect the other way counts as inactive or inconclusive.

Assay [1] can be described thus: qHTS assay to identify small molecule that activate the aryl hydrocarbon receptor (AhR) signaling pathway - cell viability counter screen (AID 743086).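 Also: HepG2 liver cells carrying the AhR DRE luciferase reporter; series mostly up to about 70 µM; nearly all actives have a fitted effect of over 45% in size.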 Summed up: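 HepG2-AhR-luc (HG2L7.5c1) cells, 4000/well, were preincubated 5 h at 37C, exposed to compound in qHTS format for 24 hr at 37C, then given CellTiter-Fluor for 30 min; viability was read as fluorescence in the reporter wells.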

A short description of assay [2]: qHTS assay to identify small molecule antagonists of the peroxisome proliferator-activated receptor gamma (PPARg) signaling pathway - cell viability counter screen (AID 743194). Also: nearly all actives have a fitted effect of over 55% in size. Conditions: Potency: co-treated with 50 nM rosiglitazone unless noted. Summed up:
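PPARg-UAS-bla HEK293H cells were plated, rested 5 h at 37 C, then treated with compounds plus rosiglitazone (50 nM final) for 17 h at 37 C; viability was then read by CellTiter-Glo luminescence after 30 min at room temperature.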
A general note: In qHTS, concentration-response curves come from the screen itself.

Assay [3] is described as follows: qHTS assay for small molecule agonists of the antioxidant response element (ARE) signaling pathway (AID 743202; active = well fitted activation curve with a large enough effect in the signal ratio in the repeat runs, not every such curve was filed as active; the % refers to the signal ratio; also: potency is read from the fitted curve at half-maximal effect). Summed up: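 Steps: seed ARE-bla HepG2 cells (2,000/well); incubate 5 h at 37 C; add compounds by pin tool; incubate 16 h at 37 C; add FRET substrate; read fluorescence after 2 h at RT.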
The nature of assay [4]: qHTS assay for small molecule agonists of the antioxidant response element (ARE) signaling pathway - cell viability counter screen (AID 743203; calls by dose curve; also: nearly all actives have a fitted effect of over 55% in size). The procedure, abridged:
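Parallel cytotoxicity read-out for the ARE-bla screen: HepG2 reporter cells, 16 hrs with compounds, then CellTiter-Glo luminescence.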

Assay [5] in a line: qHTS assay for small molecule activators of the heat shock response signaling pathway - cell viability counter screen (AID 743209). Also: nearly all actives have a fitted effect of over 50% in size. The procedure, abridged: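 To flag cytotoxic compounds, HSE-bla HeLa cells plated at 1500 cells/well were dosed for 5 h at 37 C, followed by the reporter FRET read and then CellTiter-Glo, with luminescence recorded 30 min after reagent addition.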

The nature of assay [6]: qHTS assay to identify small molecule agonists of the peroxisome proliferator-activated receptor delta (PPARd) signaling pathway - cell viability counter screen (AID 743211). Also: nearly all actives have a fitted effect of over 55% in size. The procedure, abridged: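 Luminescent ATP viability assay (CellTiter-Glo, 30 min RT) in UAS-bla HEK293H cells carrying the PPAR delta reporter construct, 3000 cells/well, after a 17 h compound treatment at 37 C.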

Assay [7] is described as follows: qHTS assay to identify small molecule antagonists of the peroxisome proliferator-activated receptor delta (PPARd) signaling pathway - cell viability counter screen (AID 743213). Also: nearly all actives have a fitted effect of over 50% in size. The procedure, abridged: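 Same-well viability: cells pre-incubated 5 h, dosed with compound plus 300 nM L165041, kept 17 h at 37 C, FRET substrate 2 h RT, then CellTiter-Glo 30 min RT and luminescence.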

The nature of assay [8]: qHTS assay to identify small molecule agonists of the farnesoid-X-receptor (FXR) signaling pathway - cell viability counter screen (AID 743218). Also: nearly all actives have a fitted effect of over 45% in size. The procedure, abridged:
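Same-well cytotoxicity check on FXR-UAS-bla HEK 293T cells: 5 h attachment, 16 h compound at 37 C, CellTiter-Glo luminescence read at room temperature after 30 min.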

The nature of assay [9]: qHTS assay to identify small molecule antagonists of the farnesoid-X-receptor (FXR) signaling pathway - cell viability counter screen (AID 743221; active = well fitted cell-killing curve with a large enough effect in the repeat runs, not every such curve was filed as active; also: nearly all actives have a fitted effect of over 50% in size). Summed up:
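In GeneBLAzer FXR-UAS-bla HEK 293T cells stimulated with 50 uM chenodeoxycholic acid (final), compounds acted for 16 h at 37 C. Viability was assessed afterwards by CellTiter-Glo luminescence.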

A short description of assay [10]: qHTS assay to identify small molecule agonists of the vitamin D receptor (VDR) signaling pathway - cell viability counter screen (AID 743224). Also: series mostly up to about 63 µM; nearly all actives have a fitted effect of over 50% in size. The procedure, abridged: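 Counter screen for cytotoxicity: VDR-bla cells at 2,000 cells/well, 16 h compound exposure, then CellTiter-Glo luminescence after the beta-lactamase measurement.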
Assay [11] in a line: qHTS assay to identify small molecule antagonists of the vitamin D receptor (VDR) signaling pathway - cell viability counter screen (AID 743225). Also: nearly all actives have a fitted effect of over 50% in size. The procedure, abridged: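 Luminescent cell viability (CellTiter-Glo) in VDR-bla HEK 293T cells after 16 h compound exposure at 37C in the presence of 3 nM final 1-alpha,25-dihydroxy vitamin D3.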
A short description of assay [12]: qHTS assay to identify small molecule agonists of the NFkB signaling pathway - cell viability counter screen (AID 1159515; calls by dose curve; also: series mostly up to about 61 µM; nearly all actives have a fitted effect of over 55% in size). The procedure, abridged:
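Counter screen run alongside the NFkB-bla agonist assay: ME-180 reporter cells exposed to compounds for 5 hr, then lysed with CellTiter-Glo in the same wells. Luminescence, read after 30 min, reflects viable cells.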

Assay [13] addresses Peroxisome proliferator-activated receptor gamma (Homo sapiens) (UniProt P37231). Put plainly: qHTS assay to identify small molecule agonists of the peroxisome proliferator-activated receptor gamma (PPARg) signaling pathway (AID 743094; active = well fitted activation curve with a large enough effect in the signal ratio in the repeat runs, not every such curve was filed as active; the % refers to the signal ratio). The procedure, abridged:
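Fluorescence-based beta-lactamase readout in HEK293H PPARg UAS-bla cells after 17 h compound exposure (37C) and 1 h B/G FRET substrate incubation at room temperature.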

The nature of assay [14]: qHTS assay for small molecule activators of the heat shock response signaling pathway (AID 743210; active = well fitted activation curve with a large enough effect in the signal ratio in the repeat runs, with a control signal flat, not every such curve was filed as active; the % refers to the signal ratio;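 also: HeLa cells with beta-lactamase reporter driven by heat shock elements; series mostly up to about 63 µM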). Summed up: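 Activation of heat shock element-controlled beta-lactamase expression is measured in HeLa cells by LiveBLAzer FRET fluorescence, with compound exposure lasting 5 h at 37 C and substrate loading 2.5 h at room temperature.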
The target of assay [15] is Peroxisome proliferator-activated receptor delta (Homo sapiens) (UniProt Q03181). Description: qHTS assay to identify small molecule agonists of the peroxisome proliferator-activated receptor delta (PPARd) signaling pathway (AID 743212; calls by dose curve). Summed up:
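Cells expressing a UAS-driven beta-lactamase reporter (PPARd-bla HEK293H) were given test compounds after a 5 h settle and kept at 37 C. Reporter activity was then measured as FRET fluorescence using LiveBLAzer B/G substrate.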

For assay [16] the target is unchanged. Put plainly: qHTS assay to identify small molecule antagonists of the peroxisome proliferator-activated receptor delta (PPARd) signaling pathway (AID 743215; active = well fitted inhibition curve with a large enough effect in the signal ratio in the repeat runs, not every such curve was filed as active; the % refers to the signal ratio;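 also: cells stimulated with agonist L165041 at 300 nM final during compound exposure; series mostly up to about 62 µM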). The procedure, abridged: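 Screen format: qHTS, antagonist mode. HEK293H PPARd-bla cells received compound and 300 nM L165041 (final), 17 h, 37 C. Beta-lactamase detected via FRET substrate fluorescence, 2 h, room temperature.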

Assay [17] has as its target Vitamin D3 receptor (Homo sapiens) (UniProt P11473). Put plainly: qHTS assay to identify small molecule antagonists of the vitamin D receptor (VDR) signaling pathway (AID 743223; active = well fitted inhibition curve with a large enough effect in the signal ratio in the repeat runs, not every such curve was filed as active; the % refers to the signal ratio). The procedure, abridged: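 Agonist 1alpha,25-dihydroxyvitamin D3 (3 nM in well) was added with each compound to VDR-bla cells preincubated 4 h. Cells stood 16 h at 37C, then FRET substrate 2 h at room temperature; fluorescence intensity recorded.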

The target in assay [18] is Bile acid receptor (Homo sapiens) (UniProt Q96RI1). Put plainly: qHTS assay to identify small molecule agonists of the farnesoid-X-receptor (FXR) signaling pathway (AID 743220; active = well fitted activation curve with a large enough effect in the signal ratio in the repeat runs, not every such curve was filed as active; the % refers to the signal ratio). The procedure, abridged: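 FXR-UAS-bla HEK 293T cells carrying a UAS-driven beta-lactamase reporter were plated for 5 h at 37C/5% CO2, then exposed to DMSO-dissolved Tox21 10K compounds for 16 h at 37C. A LiveBLAzer B/G FRET substrate was loaded for 2 h at room temperature before fluorescence reading.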
Sequence of Bile acid receptor (Homo sapiens) (Q96RI1 whole entry, looked up): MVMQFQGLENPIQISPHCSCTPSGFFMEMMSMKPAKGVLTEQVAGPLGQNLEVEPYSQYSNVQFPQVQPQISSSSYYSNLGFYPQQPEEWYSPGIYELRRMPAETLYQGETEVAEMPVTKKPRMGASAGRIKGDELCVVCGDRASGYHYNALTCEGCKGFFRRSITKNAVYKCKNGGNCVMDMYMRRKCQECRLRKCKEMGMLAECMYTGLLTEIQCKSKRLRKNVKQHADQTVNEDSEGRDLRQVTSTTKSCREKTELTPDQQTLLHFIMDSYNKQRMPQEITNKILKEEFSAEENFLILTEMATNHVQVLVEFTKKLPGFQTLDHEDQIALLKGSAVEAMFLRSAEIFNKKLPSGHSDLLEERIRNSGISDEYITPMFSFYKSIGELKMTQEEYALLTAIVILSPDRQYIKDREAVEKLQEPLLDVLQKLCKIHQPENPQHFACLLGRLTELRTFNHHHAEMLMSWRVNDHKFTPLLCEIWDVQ

Sequence of Peroxisome proliferator-activated receptor delta (Homo sapiens) (Q03181 whole entry, looked up): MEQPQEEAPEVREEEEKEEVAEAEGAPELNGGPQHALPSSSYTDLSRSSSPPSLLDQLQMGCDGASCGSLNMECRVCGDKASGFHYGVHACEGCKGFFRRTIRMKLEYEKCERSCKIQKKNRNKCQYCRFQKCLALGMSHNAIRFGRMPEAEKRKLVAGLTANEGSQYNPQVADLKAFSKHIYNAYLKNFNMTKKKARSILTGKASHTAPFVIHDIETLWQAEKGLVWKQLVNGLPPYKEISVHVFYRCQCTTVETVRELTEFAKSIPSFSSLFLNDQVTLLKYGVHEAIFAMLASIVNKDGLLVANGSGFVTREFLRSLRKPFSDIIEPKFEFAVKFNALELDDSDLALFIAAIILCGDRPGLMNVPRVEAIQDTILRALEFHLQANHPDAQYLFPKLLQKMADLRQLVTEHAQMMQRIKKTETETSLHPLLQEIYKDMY
Sequence of Peroxisome proliferator-activated receptor gamma (Homo sapiens) (P37231 whole entry, looked up): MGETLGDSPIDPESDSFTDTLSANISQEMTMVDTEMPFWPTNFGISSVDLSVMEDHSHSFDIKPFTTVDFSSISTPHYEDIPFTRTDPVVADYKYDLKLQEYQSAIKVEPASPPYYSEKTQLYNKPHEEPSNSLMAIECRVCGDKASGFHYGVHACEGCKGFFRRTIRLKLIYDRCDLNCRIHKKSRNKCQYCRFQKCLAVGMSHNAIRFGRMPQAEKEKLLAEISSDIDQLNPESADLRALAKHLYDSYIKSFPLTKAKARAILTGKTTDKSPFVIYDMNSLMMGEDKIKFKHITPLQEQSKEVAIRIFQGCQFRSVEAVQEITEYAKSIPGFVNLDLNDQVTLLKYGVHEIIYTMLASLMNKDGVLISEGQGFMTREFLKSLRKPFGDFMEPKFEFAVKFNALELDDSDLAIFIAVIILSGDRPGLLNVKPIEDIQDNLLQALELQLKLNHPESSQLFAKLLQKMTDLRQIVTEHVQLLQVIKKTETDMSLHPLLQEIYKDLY
Sequence of Vitamin D3 receptor (Homo sapiens) (P11473 whole entry, looked up): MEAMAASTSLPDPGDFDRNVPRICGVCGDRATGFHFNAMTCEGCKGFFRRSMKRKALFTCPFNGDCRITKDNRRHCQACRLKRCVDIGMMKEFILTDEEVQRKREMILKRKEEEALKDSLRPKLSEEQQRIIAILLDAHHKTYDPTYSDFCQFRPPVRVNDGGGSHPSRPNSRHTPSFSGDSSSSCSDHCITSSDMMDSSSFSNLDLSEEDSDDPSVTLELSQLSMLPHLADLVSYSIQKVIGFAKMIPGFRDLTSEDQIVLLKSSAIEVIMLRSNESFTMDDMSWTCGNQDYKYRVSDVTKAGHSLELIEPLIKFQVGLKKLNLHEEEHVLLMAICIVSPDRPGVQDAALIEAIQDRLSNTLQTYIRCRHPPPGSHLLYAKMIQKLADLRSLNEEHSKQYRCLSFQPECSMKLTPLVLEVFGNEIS

Take `CCCCCCCCCCCC(=O)O`: the Potency entry in [1], in assay [2], in assay [3], in [4], in [5] and in assay [6] was “inactive” each time. The Potency entry in [7], in assay [8], in assay [9], in assay [10], in assay [11] and in [12] was “inactive” throughout.

In the case of `COc1ccc(N)cc1`, the Potency entry in assay [1], in assay [2], in [3], in assay [4], in assay [6] and in assay [7] was “inactive” throughout. Also, the Potency entry in assay [8], in assay [9], in [10] and in [12] was “inactive” in each case. Besides, the outcome in assay [13], in assay [14], in assay [15] and in [16] was inactive.

Take `CCCCCCCCn1cc[n+](C)c1`: the Potency result in assay [1], in assay [2], in assay [4], in [6], in [7] and in assay [8] was “inactive” in each case. For the same molecule, the Potency result in assay [9], in assay [17] and in assay [12] was “inactive” each time. The Potency in assay [3] is 4.32 µM (active) and 5.49 µM (active). Also, the outcome in assay [14] was inactive.

On to `CCCC[N+]1(C)CCCC1`, for which the Potency entry in [1], in [2], in assay [3], in [4], in assay [6] and in assay [7] was “inactive” in each case. Moreover, the Potency result in assay [8], in assay [9], in [10], in [11] and in assay [12] was “inactive” in each case. In addition, the result in assay [14] was inactive.

As to `COP(=O)(OC)C(O)C(Cl)(Cl)Cl` (configuration not stated), the Potency result in assay [1], in assay [2], in assay [4], in [5], in assay [6] and in assay [7] was “inactive” throughout. Also, the Potency result in assay [8], in assay [9], in [10], in [11] and in [12] was “inactive” each time. The call in [13], in [14], in assay [15], in assay [16] and in assay [18] was inactive.

`CC[N+]1(C)CCCC1`: the Potency result in [1], in assay [2], in assay [3], in [4], in [6] and in assay [7] was “inactive” in each case. The Potency result in [8], in [9], in assay [10] and in assay [12] was “inactive” in each case. Besides, the molecule was classed as inactive in assay [14].

On to `CCC[N+]1(C)CCCC1`, for which the Potency entry in assay [1], in assay [2], in [3], in assay [4], in assay [5] and in assay [6] was “inactive” each time. Further, the Potency entry in assay [7], in [8], in assay [9], in assay [10], in assay [11] and in [12] was “inactive” throughout. For the same molecule, the outcome in [14], in assay [15] and in assay [16] was inactive.

Take `CCC[N+]1(C)CCCCC1`: the Potency entry in assay [1], in assay [2], in [3], in assay [4], in assay [6] and in assay [7] was “inactive” in each case. Besides, the Potency result in assay [8], in assay [9], in assay [10] and in [12] was “inactive” each time. Further, the result in assay [14] was inactive.
